# The whole screen tested about 1,900 compounds, of which about 390 (21%) were called active. The rule behind the calls is not given here. Only a sample is shown.
# Test: nonspecific enhancement of M3R calcium signal without RGS4 – HEK293 M3R, non-induced cells, counter-screen for RGS4 inhibitor project, confirmation (AID 493000);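 note: RGS4 induction absent so cells express M3R without RGS4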;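 for activity (percent): higher means more calcium signal and flags a non-specific hit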
# Conditions: carbachol calcium Fluo-4, at 10 µM, submaximal (EC20) carbachol stimulus; stronger effect = higher value, buffer wells 0%, carbachol control wells 100%
row,Compound,activity (percent)
1,COc1ccc(/C=C/C(=O)c2ccc(OC)cc2O)cc1,inactive
2,O=C(/C=C/Sc1ncn[nH]1)c1ccc(Cl)cc1,32.5% (active)
3,CCC(c1nnnn1Cc1ccco1)N(Cc1cc2cc(OC)ccc2[nH]c1=O)C1CCCCC1 (configuration not stated),inactive
4,CCc1nnc(NS(=O)(=O)c2ccc(N=Cc3c(C)[nH]n(-c4ccc(C)cc4)c3=O)cc2)s1,inactive
5,CS(=O)(=O)N(CC(O)Cn1c2ccccc2c2ccccc21)c1cccc2ccccc12 (configuration not stated),inactive
6,CCc1ccc(C2C(C#N)=C(N)N(N3CCOCC3)C3=C2C(=O)CC(C)(C)C3)s1 (configuration not stated),inactive
7,C[C@H](NC(=O)c1nc[nH]c1C(=O)NCC(=O)OC(C)(C)C)c1ccccc1,inactive
8,O=C1c2ccccc2NC(c2ccc(-c3cccc(Cl)c3)o2)N1O (configuration not stated),inactive
9,O=C(O)c1ccc2c(=O)n3c(nc2c1)/C(=C/c1ccc(Cl)c([N+](=O)[O-])c1)CC3,inactive
10,S=c1[nH]nc(-c2cccnc2)n1/N=C/C(Cl)=C\c1ccccc1,inactive
11,O=C(COC(=O)c1cccc(Br)c1)Nc1cccc2c1C(=O)c1ccccc1C2=O,inactive
12,CC(C)c1nc(SCC(=O)Nc2cccc(C(=O)O)c2)c2c3c(sc2n1)CCCC3,41.5% (active)
13,COc1cc(/C=C2/SC(=S)N(Cc3ccccc3)C2=O)cc(OC)c1O,inactive
14,COc1cc(/C=C2/C(=O)NN(c3cccc(Cl)c3)C2=O)cc(Br)c1O,28.5% (active)
15,O=C(Nc1ccccc1)OCc1cc(-c2ccc(Cl)cc2)on1,inactive
16,Cc1ccc(-c2c3c(=O)n(C)c(=O)n(C)c3cn2-n2cnnc2)cc1,inactive
17,O=C(N/N=C/c1ccccc1O)/C(=C/c1ccccc1)CCO,inactive
18,c1ccc(C[C@H]2CNCCN2CCC23CC4CC(CC(C4)C2)C3)cc1,inactive
19,COC(=O)Cn1cc(/C=C/[N+](=O)[O-])c2ccccc21,38% (active)
20,Cc1nn2c(=O)cc(COC(=O)c3ccc(NC(=O)C(C)(C)C)cc3)nc2s1,inactive
21,O=[N+]([O-])/C=C/c1ccc2c(ccn2Cc2ccccc2)c1,inactive
22,COc1ccc(C(C[N+](=O)[O-])n2nc(C)cc2C)cc1 (configuration not stated),inactive

row,Compound,activity (percent)
1,COc1ccc(S(=O)(=O)Nc2ccc(O)c(Sc3nc4ccccc4s3)c2)cc1,inactive
2,CCOc1ccc(NC(=O)C/C(C)=N/NC(=O)Cc2cccs2)cc1,inactive
3,CC(C)Cc1nc(Nc2ccc(S(=O)(=O)N3CCCC3)cc2)c2nnn(Cc3ccccc3)c2n1,inactive
4,COC(=O)C1CCN(C(=O)c2cc(=O)[nH]c3ccccc23)CC1,inactive
5,COc1cc(/C=C2/C(=O)ON=C2C)ccc1OCc1ccccc1F,inactive
6,O=C(O)c1ccc2c(c1)C(=O)N(c1ccc(/C=C/C(=O)c3ccccc3)cc1)C2=O,32% (active)
7,COc1ccc2c(c1OC)C(=O)OC2Nc1nc(-c2ccccc2)cs1 (configuration not stated),inactive
8,Cc1noc(NS(=O)(=O)c2ccc(N/C=C/C(=O)c3ccccc3)cc2)c1C,inactive
9,CC(=O)Nc1ccc(S(=O)(=O)Nc2nc(-c3ccc(C(C)(C)C)cc3)cs2)cc1,51% (active)
10,O=C(CCN1CCc2ccccc2C(O)(c2ccccc2)C1)c1ccc2c(c1)OCCO2 (configuration not stated),34.5% (active)
11,Cc1ccc(Nc2nc(N)nc(CSc3nnc(C)s3)n2)cc1,inactive
12,Cc1ccc(NC(=O)c2c(NC(=O)CCC(=O)O)sc3c2CCCCC3)cc1,inactive
13,O=S(=O)(Nc1nccs1)c1ccc2c(c1)OCCO2,inactive
14,Cc1ccc(Sc2cc(N3CCOCC3)nc(-c3ccccc3)n2)cc1,55.5% (active)
15,O=C(O)C(c1ccccc1)N1C(=O)/C(=C\c2ccc(-c3cccc(Cl)c3)o2)SC1=S (configuration not stated),inactive
16,C#CCOc1ccc(/C=C2/C(=O)ON=C2C)cc1OCC,inactive
17,CCn1c(O)c(N=NC2=NC(=O)CS2)c2cc(C)ccc21,inactive
18,O=C(Nc1ccc(Cl)cc1)OCc1cc(-c2ccccc2)on1,inactive
19,CCOC(=O)[C@@H]1[C@H]2COc3ccc(Br)cc3[C@H]2N2C(=O)N(c3ccc(Cl)cc3)C(=O)[C@@]12C,inactive
20,Cc1ccc(/C=C2\CCn3c2nc2cc(C(=O)O)ccc2c3=O)c(C)c1,33% (active)
21,C#CCOc1ccc(/C=C2/C(=O)NN(c3ccccc3)C2=O)cc1OC,inactive
22,CNc1nc(Nc2ccc(C)c(Cl)c2)nc(N)c1[N+](=O)[O-],inactive

row,Compound,activity (percent)
1,COCCCNC(=S)N(CCN(C)C)Cc1cc2cc3c(cc2[nH]c1=O)OCCO3,inactive
2,CCOC(=O)C1=NN(c2ccc(Cl)cc2)/C(=C/C2=NCCc3cc(OC)c(OC)cc32)S1,inactive
3,CCCCC1S/C(=N/N=C/c2cccs2)NC1=O (configuration not stated),inactive
4,CCOC(=O)C1CCN(C(c2cc3cc(C)cc(C)c3[nH]c2=O)c2nnnn2C2CCCCC2)CC1 (configuration not stated),inactive
5,O=[N+]([O-])c1c(NCCO)cc(Sc2nc3ccccc3s2)c2nonc12,inactive
6,C=CCSc1nc2c(c(=O)[nH]1)C(C(C)C)C(C#N)=C(N)O2 (configuration not stated),49.5% (active)
7,Cc1ccc(S/C(=N\S(=O)(=O)c2ccc(Cl)cc2)c2ccccc2)cc1,inactive
8,O=C(/C=C/c1ccc(Cl)c([N+](=O)[O-])c1)c1cccnc1,43.5% (active)
9,COc1cc(Br)cc(/C=N/c2ncn[nH]2)c1O,inactive
10,Cc1ccc(SC(CC(=O)c2ccc(C(C)(C)C)cc2)C(=O)O)cc1 (configuration not stated),inactive
11,O=C(NCCCc1ccccc1)C1CCC(CNc2c(N3CCCCC3)c(=O)c2=O)CC1 (configuration not stated),inactive
12,O=C1NC(c2ccc(-c3ccccc3[N+](=O)[O-])o2)C(C(=O)c2ccc(Cl)cc2)C(O)(C(F)(F)F)N1 (configuration not stated),38.5% (active)
13,O=C(NCc1ccccc1)c1ccc(S(=O)(=O)Nc2cccc(C(F)(F)F)c2)cc1,inactive
14,COc1ccc(-c2csc(Nc3ccc(O)cc3)n2)cc1,inactive
15,C=C(C)C(=O)O[C@H]1C/C(C)=C\C(=O)/C=C(\C)[C@H](O)[C@@H]2OC(=O)C(=C)[C@@H]21,inactive
16,Oc1ccc(-c2[nH]ncc2-c2nc3ccccc3s2)c(O)c1,inactive
17,Cc1nc(-c2ccccc2)sc1C(=O)/C=C/c1ccccc1,inactive
18,Cn1c(-c2ccco2)nc2cc3ccccc3cc21,inactive
19,Cc1ccsc1/C=N/n1c(=S)[nH]nc(C)c1=O,inactive
20,Cc1nc(Nc2ccc(S(=O)(=O)N3CCCC3)cc2)c2nnn(Cc3ccccc3)c2n1,inactive
21,Nc1ccccc1SC(C[N+](=O)[O-])c1ccccc1 (configuration not stated),inactive
22,Cc1ccc(Nc2nc(N)nc(CN3CCN(Cc4ccccc4)CC3)n2)cc1Cl,inactive

row,Compound,activity (percent)
1,Cc1nn(C(C)C(=O)N2CCOCC2)c(=O)c2nn(-c3ccccc3)c(C)c12 (configuration not stated),inactive
2,COc1ccc(/C(O)=C2/C(=O)C(=O)N(c3nc(C)c(C)s3)C2c2ccco2)cc1 (configuration not stated),inactive
3,CCCCOC(=O)CNc1nnc(SCC(=O)OCC)[nH]c1=O,inactive
4,Cc1ccc(C)c(Cn2nnc3c(=O)[nH]c(C(=O)Nc4ccc(F)cc4)nc32)c1,45.5% (active)
5,Cc1c(NC(=O)c2coc(=O)c(Br)c2)c(=O)n(-c2ccccc2)n1C,inactive
6,Cc1cc(-c2n[nH]c(=S)n2/N=C/C(Br)=C/c2ccccc2)n[nH]1,inactive
7,CNCC(O)c1ccc(O)c(O)c1 (configuration not stated),inactive
8,Brc1ccc(-c2csc(N/N=C/c3cccnc3)n2)cc1,inactive
9,Cc1cc(C)nc(S/C=C/C(=O)c2ccccc2)n1,inactive
10,Oc1ccc(/C=N/Nc2ccc(C(F)(F)F)cn2)cc1O,34.5% (active)
11,COc1ccc(OC)c(S(=O)(=O)N2CCCC(C(=O)N3CCC(C(N)=O)CC3)C2)c1 (configuration not stated),inactive
12,C1=C(N2CCOCC2)/C(=C/c2nc3ccccc3[nH]2)CC1,inactive
13,COc1ccc(NCc2nnc(SCc3ccccc3)n2-c2ccc(OC)cc2)cc1,inactive
14,COc1cc2c(cc1O)C(SC)=NC(C)(C)C2,inactive
15,CCOc1ccc(/C=N/NC(=O)CSc2ccccn2)cc1O,inactive
16,O=C(/C=C/c1ccc(Cl)c([N+](=O)[O-])c1)c1ccc(O)cc1,43.5% (active)
17,C=CCOc1ccc(/C=C2/C(=O)ON=C2C)cc1OCC,32.5% (active)
18,Nc1cccc(-c2cc(-c3ccccc3)nc(-c3cccc(N)c3)n2)c1,inactive
19,CCc1ccc2oc(-c3ccc(N)cc3)nc2c1,37.5% (active)
20,O=C1Nc2ccc(Br)cc2/C1=N/N=C/C1=C(N2CCOCC2)C(=C\c2ccccc2)/CC1,31.5% (active)
21,COc1ccccc1C1C(C#N)=C(N)Oc2c1c(-c1ccccc1)nn2-c1ccccc1 (configuration not stated),34.5% (active)

# Source: PubChem BioAssay AID493000 (Johns Hopkins Ion Channel Center, 2010)
